Assay [1] in a line: qHTS profiling of the MIPE4 collection as inhibitors of Plasmodium falciparum (DD2) proliferation (Rep 2) (AID 743346; call rule not given here). As to conditions: P. falciparum Dd2 in erythrocytes, SYBR Green DNA, 72 h; at 28.5 µM unless noted. In short, it runs like this:
(§1)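 Parasite DNA was quantified by SYBR Green I fluorescence (ex 485, em 535 nm) after overnight lysis in saponin/Triton buffer at room temperature. Cultures at 0.3% parasitemia and 2.5% hematocrit were first exposed to compound for 72 h at 37 C; signals were normalised to artemisinin (0.29 uM) and vehicle wells.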
A general note: qHTS replaces the single test concentration by a dilution series.

The nature of assay [2]: qHTS profiling of the MIPE4 collection as inhibitors of Plasmodium falciparum (HB3) proliferation (AID 743347; call rule not given here;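 note: plate controls were DMSO vehicle wells for no effect and artemisinin wells for full effect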). To be noted: P. falciparum HB3 in erythrocytes, SYBR Green DNA, 72 h; at 28.5 µM unless noted. In short, it runs like this:
as §1

Assay [3] in a line: High-throughput drug toxicity screening in the BPDCN cell line Gen2.2 (AID 1224824; call rule not given here;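 note: cells exposed to compounds for 48 h before reading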). As to conditions: Gen2.2 BPDCN cells; at 45.8 µM (top of the series) unless noted. In short, it runs like this:
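Gen2.2 cells (500/well) in phenol red-free RPMI with 10% FBS were exposed to compounds for 48 h at 37 °C, 5% CO2. Viability was read by CellTiter-Glo luminescence and normalized to DMSO (100%) and 9.2 uM bortezomib (0%).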

Assay [4] is described as follows: qHTS assay for measurement of the activity of small molecule inhibitors on Zika virus induced Caspase-3 activity in human iPSC derived neural progenitor cells (hNPCs) (AID 1224857). Note: % of control where 0% means no effect; nearly all actives have a fitted effect of over 65% in size. Put shortly:
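Values are percent inhibition of virus-induced caspase-3/7 signal, scaled between uninfected cells and ZIKV-infected cells. Infection used 2 FFU/cell for 6 h after 1 h compound exposure.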

Assay [5] is described as follows: qHTS assay for measurement of the activity of small molecule inhibitors on Zika virus induced Caspase-3 activity in human astrocytoma cells (AID 1224859).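 Note: plate controls were ZIKV-infected untreated cells for no effect and uninfected cells for full effect.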 In short, it runs like this:
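Compound added 1 h pre-infection; ZIKV 2 FFU/cell on SNB-19 cells, 6 h, 37 C/5% CO2. Caspase-Glo 3/7 luminescence; values as % inhibition of ZIKV-induced caspase activity.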

A short description of assay [6]: qHTS Screen of the MIPE 4.0 Collection Against Ewings Sarcoma (RDES) (AID 1259252). Note: nearly all actives have a fitted effect of over 35% in size. Note: potency is the fitted concentration of half-maximal effect. Put shortly: (§2)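 Here, cells in 5% FBS RPMI were exposed for two days (48 h) to compound dilutions added four hours after plating. ATP-based CellTiter-Glo luminescence measured viability, normalized to vehicle and no-cell blanks.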
Assay [7] is described as follows: qHTS Screen of the MIPE 4.0 Collection Against Ewings Sarcoma (TC71) (AID 1259253). Note: nearly all actives have a fitted effect of over 40% in size. Note: potency is the fitted concentration of half-maximal effect. Put shortly: as §2
The nature of assay [8]: qHTS Screen of the MIPE 4.0 Collection Against Ewings Sarcoma (EW8) (AID 1259255).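 For viability: 100% = DMSO-treated cells and 0% = medium-only wells without cells.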 Note: nearly all actives have a fitted effect of over 35% in size. Note: potency is the fitted concentration of half-maximal effect. In short, it runs like this: as §2
Assay [9] in a line: qHTS Screen of the MIPE 4.0 Collection Against Ewings Sarcoma (TC32) (AID 1259256). Note: nearly all actives have a fitted effect of over 45% in size. Note: potency is the fitted concentration of half-maximal effect. In short, it runs like this:
as §2

A short description of assay [10]: High-throughput drug toxicity screening in the BPDCN cell line Cal-1 (AID 1224825; call rule not given here). As to conditions: Cal-1 BPDCN cell viability, qHTS; at 45.8 µM (top of the series) unless noted. Put shortly: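 Viability of the BPDCN line Cal-1 is measured as ATP-based luminescence (CellTiter-Glo) following 48 h incubation with compounds. Percent activity uses DMSO-treated wells as 100% and 9.2 uM bortezomib as 0%.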

Where “and” joins values, the source holds several entries; their conditions need not be identical. Identical values can stand only once. Inconclusive results are not listed. Calls of active or inactive are those of the source. Unless noted, calls come from the whole dose curve; as a rule, active = well fitted inhibition curve with a large enough effect; inconclusive = small, poorly fitted or top-dose-only effect; inactive = no such curve, though single readings can be large or run the other way.

`CCS(=O)(=O)Nc1ccc2[nH]c(O)c(C(=Nc3ccc(CN4CCCCC4)cc3)c3ccccc3)c2c1`: in assay [1], the parasite growth, % of control (lower = inhibition) was determined as 13.8%. Besides, in assay [2], the growth, % of control is 4.28%. Also, the cell viability, % of control (lower = more cytotoxic) in assay [3] was determined as 2.51%. Also, the Potency entry in assay [4] and in [5] was “inactive” throughout. Besides, the Potency is 662 nM (active) in assay [6], 132 nM (active) in assay [7], 83.3 nM (active) in [8] and 83.3 nM (active) in assay [9].
In the case of `C[C@H](NC(=O)[C@@H](O)c1cc(F)cc(F)c1)C(=O)N[C@@H]1C(=O)N(C)c2ccccc2-c2ccccc21`, the parasite growth, % of control (lower = inhibition) in [1] was 27.7%. The growth, % of control in [2] is 8.44%. Besides, the cell viability, % of control (lower = more cytotoxic) in assay [3] stood at 165%. Moreover, the Potency entry in assay [4], in assay [5], in [6], in assay [8] and in assay [9] was “inactive” throughout. Besides, in assay [7], the Potency was 20900 nM (active).
Consider `C=CCNC1=C2C[C@@H](C)C[C@H](OC)[C@@H](O)[C@@H](C)C=C(C)[C@H](OC(N)=O)[C@@H](OC)C=CC=C(C)C(=O)NC(=CC1=O)C2=O`, for which, in assay [1], the parasite growth, % of control (lower = inhibition) stood at 9.89%. In assay [2], the growth, % of control stood at 4.67%. Moreover, the cell viability, % of control (lower = more cytotoxic) in assay [3] amounted to 6.66%. Besides, the Potency result in [4] and in [5] was “inactive” throughout. The Potency was 6620 nM (active) in assay [6], 3720 nM (active) in [7], 10500 nM (active) in assay [8] and 372 nM (active) in assay [9].
Consider `CC1(C)CC(O)CC(C)(C)N1[O]`, for which, in assay [3], the cell viability, % of control (lower = more cytotoxic) was determined as 152%. In addition, the Potency entry in assay [4], in [5], in [6], in assay [7], in assay [8] and in assay [9] was “inactive” throughout.
Turning to `COC[C@H](NC(=O)c1cnc(C)s1)C(=O)N[C@@H](COC)C(=O)N[C@@H](Cc1ccccc1)C(=O)[C@@]1(C)CO1`, the parasite growth, % of control (lower = inhibition) in assay [1] worked out at 12.2%. The compound also gave a growth, % of control in [2] of 5.53%. Further, the viability (% of control) in [10] is 3.48%. Also, the Potency result in assay [4] and in assay [5] was “inactive” throughout. For the same compound, the Potency in assay [6] is 132 nM (active); in assay [8], 105 nM (active); in assay [9] it was 148 nM (active).
For the compound `CNC(=O)Nc1ccc(-c2nc(N3CC4CCC(C3)O4)c3cnn(C4CCC5(CC4)OCCO5)c3n2)cc1`, in [1], the parasite growth, % of control (lower = inhibition) came to 8.34%. In assay [2], this compound gave a growth, % of control of 3.02%. The Potency entry in assay [4] and in [5] was “inactive” in each case. Moreover, the Potency in assay [7] was 13.2 nM (active); in assay [8] it was 13.2 nM (active); in assay [9], 7.4 nM (active).
For the compound `O=[N+]([O-])c1cn2c(n1)OC[C@@H](OCc1ccc(OC(F)(F)F)cc1)C2`, in [1], the parasite growth, % of control (lower = inhibition) is 155% and 70.1%. Further, the growth, % of control in [2] was 98.1% and 86.3%. Besides, the viability (% of control) in assay [10] was found to be 105%. For the same compound, the Potency entry in assay [4] and in assay [5] was “inactive” in each case. Besides, the Potency in [6] is 3320 nM (active); in assay [7] it was 3720 nM (active); in assay [8] it was 9350 nM (active); in assay [9], 8330 nM (active).
Consider `CCn1c(=O)c2c(nc(C=Cc3ccc(OC)c(OC)c3)n2C)n(CC)c1=O`, for which the parasite growth, % of control (lower = inhibition) in [1] stood at 34.2%. The same compound yielded a growth, % of control in assay [2] of 47.9%. For the same compound, in assay [10], the viability (% of control) was found to be 99.5%. Moreover, the Potency entry in assay [4], in assay [5], in assay [6] and in assay [8] was “inactive” throughout.
On to `Cc1cc(O)c2c(c1)C(=O)c1cccc(O)c1C2=O`, for which, in [1], the parasite growth, % of control (lower = inhibition) stood at 121%. The compound also returned a growth, % of control in assay [2] of 110%. Moreover, the viability (% of control) in assay [10] was 94.6%. For the same compound, the Potency entry in assay [4], in [5], in [6], in assay [8] and in [9] was “inactive” each time.
`CC[C@H](CC[C@@H](C)[C@H]1CC[C@H]2[C@@H]3CC=C4C[C@@H](O)CC[C@]4(C)[C@@H]3CC[C@]12C)C(C)C` came in with a growth, % of control in [2] of 100%. Also, the viability (% of control) in assay [10] was 107%. The Potency entry in assay [4], in assay [5], in assay [6], in [7], in assay [8] and in [9] was “inactive” throughout.

These data come from PubChem BioAssay (NCATS).
